Data from PubChem BioAssay AID588494 (NMMLSC, 2011).
The other results are listed elsewhere or left out. Active and inactive are the calls of the source.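 How the source made its calls: active means response vs DMSO under 50%, meaning signal dropped by over half, treated as fluorescence quencher; inconclusive means no clear call, values can overlap the other calls; inactive means the rest.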

assay: bead-bound aptamer fluorescence quenching artefacts – biochemical, single concentration, cherry pick 2, flow cytometry, artefact control for GRK2 aptamer binding project, confirmation (AID 588494); conditions: carboxyfluorescein RNA aptamer beads, at 10 µM, active compounds read low;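 further: labelled aptamer on streptavidin beads without GRK2 as a quench counter-screen; 100% = bead fluorescence of DMSO wells and lower means quenching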

Fluorescence response vs DMSO, inactive:
CC(=O)c1ccc(N2CCN(C(=O)c3ccc4nc[nH]c4c3)CC2)cc1 102%
COc1ccc(Cl)cc1NC(=O)CCS(=O)(=O)c1ccc(Br)cc1 101%
O=[N+]([O-])c1ccccc1S(=O)(=O)Nc1cccc2cccnc12 103%
COc1cc([N+](=O)[O-])cc([N+](=O)[O-])c1NC(=O)N1CCOCC1 103%
CCOCCCNC(=O)c1ccc(CS(=O)(=O)c2cccc(C(F)(F)F)c2)o1 103%
CCC(C)(C(=O)NC1CCCCC1)N(C)C(=O)c1ccc2c(c1)OCO2 (stereo not given) 103%
NC(=O)[C@H]1CC2(CC(c3cccc(NC(=O)[C@H]4CCC(=O)N4)c3)=NO2)CN1C(=O)c1ccccc1C(=O)c1ccccc1 (stereo not given in full) 101%
O=C(NCCCN1CCCCCC1)c1ccc(N2CCCC2=O)cc1 100%
Cc1ccc(S(=O)(=O)CC(=O)Nc2sc(C)c(C)c2C(N)=O)cc1 103%
CN=C(Nc1cccc(S(=O)(=O)N2CCOCC2)c1)c1ccccc1 110%
COCCn1c(N)c(NCc2ccccc2)c(=O)[nH]c1=O 103%
CCc1nn(CCCN2CCN(c3cccc(Cl)c3)CC2)c(=O)n1CCOc1ccccc1 100%
COc1ccc(Cl)cc1NC(=O)CCS(=O)(=O)c1cc2c(cc1C)NC(=O)CO2 98%
CCOc1ccc(OCC)c(NC(=O)CCS(=O)(=O)c2ccc(C)cc2)c1 99%
CC1CCN(C(=S)NC2CC3CCC2C3)CC1 (stereo not given) 99%
CCN1CCN(C(=O)N[C@@H](C(=O)N[C@@H]2C(=O)N3C(C(=O)O)=C(CSc4nnnn4C)CS[C@H]23)c2ccc(O)cc2)C(=O)C1=O 99%
COc1cccc(OC)c1C(=O)Nc1ccc(Cc2ccncc2)cc1 98%
O=C(CCS(=O)(=O)c1ccccc1)NC1CCCC1 94%
O=C(C1CCCN(S(=O)(=O)c2ccc([N+](=O)[O-])cc2)C1)N1CCCCC1 (stereo not given) 103%
CCOC(=O)C1=C(N)N(c2ccc(C)cc2)C2=C(C(=O)CCC2)C1c1cccs1 (stereo not given) 106%
Cc1nnc(SCC(=O)N2c3ccccc3C(C)(c3ccc(Cl)cc3)CC2(C)C)s1 (stereo not given) 100%
CCOCCc1c(O)nc(SCC(=O)NCc2ccco2)[nH]c1=O 100%
COc1ccccc1C(=O)N(Cc1ccc(C)o1)C1CCS(=O)(=O)C1 (stereo not given) 98%
CC1Sc2ccc(S(=O)(=O)CCC(=O)NCc3ccccc3Cl)cc2NC1=O (stereo not given) 100%
O=C(NC1C2CC3CC(C2)CC1C3)c1ccc(N2CCNCC2)c([N+](=O)[O-])c1 (stereo not given) 101%
